BJeLR viability: kills HRASV12-expressing BJeLR cells | BJeLR (HRASV12) viability, CellTiter-Glo ATP luminescence, 48 h | inhibition, % (concentration not given with the values) | 0.17% of 300,000 active | AID 1554; in the data active = inhibition above about 50%
PrPC surface inh: inhibitors of human cell surface prion protein PrPC; P04156; TR-FRET read-out; inhibition, % at 13.8 µM; 0.43% of 370,000 active; AID 720596; in the data active = inhibition above about 24%; also: 0% = median of the test wells and 100% = reference compound wells
PrP 5UTR inh: inhibition of PrP 5' UTR reporter expression. cell-based PrP 5' UTR mRNA reporter, plate reader. inhibition, % (no concentration beside the values). 0.35% of 340,000 active. AID 488862; in the data active = inhibition above about 52%; also: 0 = median of the neutral control wells
GDH-TPI counter-1: counter-screen for M. tuberculosis FBA inhibitors: GDH-TPI coupled enzymes | GDH-TPI coupled enzyme counterscreen, NADH absorbance | inhibition, % at 4.8 µM | 1.2% of 360,000 active | AID 588335; in the data active = inhibition above about 30%;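 also: 0% = DMSO wells and 100% = wells lacking the enzyme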
Mtb FBA inh: inhibits M. tuberculosis FBA enzyme; inhibition, % at 1 µM; P9WQA3; 2.3% of 360,000 active; purified M. tuberculosis FBA, fluorescence read-out; AID 588726;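 also: 0% = vehicle and 100% = reference inhibitor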
Target sequence (P9WQA3 whole entry, looked up): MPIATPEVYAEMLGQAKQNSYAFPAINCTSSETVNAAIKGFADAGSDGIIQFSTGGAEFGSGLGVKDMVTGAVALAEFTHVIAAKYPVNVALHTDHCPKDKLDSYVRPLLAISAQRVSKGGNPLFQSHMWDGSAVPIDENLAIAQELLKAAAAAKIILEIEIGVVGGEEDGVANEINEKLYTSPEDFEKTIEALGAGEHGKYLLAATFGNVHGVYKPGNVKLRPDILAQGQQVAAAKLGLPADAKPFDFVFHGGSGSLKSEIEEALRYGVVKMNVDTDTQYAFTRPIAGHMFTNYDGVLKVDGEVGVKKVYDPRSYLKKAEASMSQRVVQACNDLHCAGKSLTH
PfHsp40 yeast: rescue of PfHsp40-mediated yeast toxicity | S. cerevisiae expressing PfHsp40, growth rescue, ATP luminescence | growth rescue, % at 12.5 µM | 0.68% of 340,000 active; in the data active = growth rescue above about 28%, passing the limit was not always enough;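 also: yeast W303a lacking pdr1 and pdr3 grown in galactose medium; growth measured after three days at 30 °C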
Mtb FBA inh conf: Mtb FBA inhibition, confirmed. 78% of 5,600 active. AID 651616. inhibition, % at 1 µM. purified M. tuberculosis FBA, fluorescence read-out. shares compounds with Mtb FBA inh;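 also: 0% = vehicle wells and 100% = reference inhibitor wells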
GDH-TPI counter-2: counter-screen for M. tuberculosis FBA inhibitors: GDH-TPI coupled enzyme inhibition; shares compounds with Mtb FBA inh; GDH-TPI coupled enzyme counterscreen, fluorescence; inhibition, % at 1 µM; 81% of 5,600 active; AID 652141; in the data active = inhibition above about 10%
GDH-TPI DR: GDH-TPI dose response counter-screen for Mtb FBA; shares compounds with Mtb FBA inh; GDH-TPI coupled enzyme assay, fluorescence, artifact counterscreen; IC50, µM; 79% of 170 active; call rule not given here
The depositor's hits bear a star; nt = no result shown; + = active, no number; ! = not active in a repeat. This is a sample that favours compounds with a hit; in the whole collection about 4.5% have one here. Rule as the data show it, unless noted: active = inhibition above about 27%; inactive = the rest.

SMILES	BJeLR viability	PrPC surface inh	PrP 5UTR inh	GDH-TPI counter-1	Mtb FBA inh	PfHsp40 yeast	Mtb FBA inh conf	GDH-TPI counter-2	others
O=C(CCCCCN1C(=O)c2cccc3cccc(c23)C1=O)NC1CCS(=O)(=O)C1 (stereo not given)	-4	-28	-22	11	39*	2	134*	117*
COC(=O)C1=CN(c2cccc(Cl)c2)C=C(C(=O)OC)C1c1cccc(OC)c1	9	-4	-8	0	54*	1	111*	94*
COc1ccc(C2Nc3ccccc3C(=O)N2c2ccc(C)cc2)cc1COc1ccccn1 (stereo not given)	6	6	-90	11	34*	0	+	+
CCN1CCN(c2cc(C)c3cc(NC(=O)CCC(=O)Nc4ccc(OC)cc4OC)ccc3n2)CC1	8	-3	-6	14	23	-1	nt	nt
COC(=O)c1cc(C(c2ccccc2O)C2CCC(C)(C)O2)n2ccccc12 (stereo not given)	nt	-4	nt	nt	nt	nt	nt	nt
Cc1cc2nnc(SC(C)C)n2c2ccccc12	12	-4	-4	15	28*	-1	130*	103*
Cc1nc2ccc(NC(=O)Cc3ccc(Br)cc3)cc2s1	5	10	-5	-19	9	0	nt	nt
O=C(Cc1ccccc1)Nc1nnc(-c2cccs2)s1	-22	-7	-23	23	68*	-1	106*	83*
O=C1c2ccccc2NC(c2ccc(F)cc2)N1Cc1ccccc1 (stereo not given)	1	5	-4	7	57*	nt	79*	55*
O=S(=O)(Nc1cccc(-c2cn3cccnc3n2)c1)c1ccc(-c2ccccc2)cc1	2	4	-5	16	11	-1	nt	nt
CCN(CC)CCCNC(=O)c1ccccc1C	-6	-5	-8	12	2	1	nt	nt
COC(=O)[C@H](CCSC)NC(=O)c1cc2c(cn1)[nH]c1ccccc12	-1	3	-6	10	14	0	nt	nt
Cc1ccc2c(c1)c1c3n2CCNC3CCC1 (stereo not given)	1	4	-5	-1	81*!	-1	44*	37*
Cc1cccc(C(C)C)c1NC(=O)COC(=O)COc1ccc2c(C)cc(=O)oc2c1	-10	6	9	5	30*	1	8	0
COc1ccc(-c2noc(C3CCCN(C(=O)Nc4ccccc4F)C3)n2)cc1 (stereo not given)	7	1	-46	-2	0	2	nt	nt
CCOC(=O)/C(C#N)=N\Nc1cc(Cl)ccc1OC	0	5	-28	4	-1	1	nt	nt
O=C(Oc1coc(CSc2ncccn2)cc1=O)c1ccc([N+](=O)[O-])cc1	nt	-6	nt	nt	nt	nt	nt	nt
Cc1cc(N2CCOCC2)nc2ccc(NC(=O)C3CCC(C)CC3)cc12 (stereo not given)	-5	-1	7	9	9	0	nt	nt
CN(C)c1ccc(-c2ccnc3c2CC(C)(C(=O)NCC2CCOCC2)O3)cc1 (stereo not given)	nt	0	nt	15	48*	nt	114*	98*
C/C(=N\NC(=O)Cc1cc(=O)[nH][nH]1)c1ccc([N+](=O)[O-])cc1	nt	-18	nt	nt	nt	nt	nt	nt
Cc1ccccc1CS(=O)(=O)Cc1ccc(C(=O)Nc2ccccc2C)o1	nt	5	nt	nt	nt	nt	nt	nt
Cc1ccc(CN2CCSc3ccc(C(=O)NCc4ccco4)cc32)cc1	-8	12	-16	4	54*	-1	5	-1
CC(=O)Nc1cc(-c2ccccc2)cn2c(-c3ccc(F)c(Cl)c3)cnc12	nt	0	nt	13	4	nt	nt	nt
CCC(=O)N/C(N)=N/c1nc(C)c2cc(OC)ccc2n1	14	-4	-46	6	40*	-1	+	+
Cc1cc(C)n2ncc(C(=O)NCc3ccc(Cl)cc3)c2n1	-4	12	5	5	34*	1	118*	89*
SMILES	BJeLR viability	PrPC surface inh	PrP 5UTR inh	GDH-TPI counter-1	Mtb FBA inh	PfHsp40 yeast	Mtb FBA inh conf	GDH-TPI counter-2	others
COC(=O)C1=CN(Cc2cccs2)C=C(C(=O)OC)C1c1cccc(O)c1	-1	-2	-21	2	85*	-1	94*	82*
O=C(NC1CCCCN(Cc2ccc(Cl)cc2)C1=O)c1cccc([N+](=O)[O-])c1 (stereo not given)	nt	-10	nt	nt	nt	nt	nt	nt
O=S(=O)(c1ccc(-c2ccccn2)s1)N1CCC2(CC1)OCCO2	-16	0	nt	-5	0	nt	nt	nt
CCS(=O)(=O)c1nc(S(=O)(=O)c2ccc(C)cc2)c(N2CCC(O)CC2)s1	3	4	-5	19	4	0	nt	nt
CC(C)c1cc(=O)oc2c3c4c(cc12)CCCN4CCC3	-6	-21	-6	3	39*	-1	98*	86*
O=C1c2cnc3ncnn3c2CC2c3ccccc3CCN12 (stereo not given)	7	-4	-36	-3	58*	0	23	18*
COc1cccc(-c2cc3nc(-c4ccccc4)cc(N4CCC5(CC4)OCCO5)n3n2)c1	15	-5	1	3	65*	1	1	-4
COC(=O)c1ccc2nc(Nc3nc4ccc(F)cc4s3)sc2c1	-10	-2	81*	8	38*	-2	131*	122*
COc1ccc(CC(=O)Nc2ccc(-c3cn4ccc(C)cc4n3)cc2)cc1	6	12	-79	5	58*	1	168*	143*
CC(Oc1ccc2c3c(c(=O)oc2c1)CCCC3)C(=O)NCc1cccnc1 (stereo not given)	-2	-3	1	11	71*	4	+	155*
O=C(NCc1ccc(Cl)cc1)c1cnn2ccccc12	2	-2	-71	6	38*	-1	2	-4
CN1CCN(c2ccc3c(c2)Oc2ccccc2CN(Cc2cn(Cc4ccc(F)cc4)nn2)S3(=O)=O)CC1	nt	-5	nt	nt	nt	nt	nt	nt
Cn1c(SCC(=O)Nc2ccccc2-c2ccccc2)nnc1-c1ccccc1	nt	2	nt	nt	nt	nt	nt	nt
CCC(C)Sc1ccc(-c2nc3cc(C)ccn3c2NC2CCCCC2)cc1 (stereo not given)	nt	12	-21	29	33*	3	+	+
COC(=O)[C@@]12CCCCC=C1N(CCc1ccc(Cl)cc1)C(=O)[C@H]2CC(=O)NCc1cccc(C(F)(F)F)c1	nt	7	nt	nt	nt	nt	nt	nt
Cc1ccc2[nH]c(C(=O)NCCN3CCCC3)cc2c1	3	-6	-1	10	41*	-1	76*	63*

Screening results from PubChem BioAssay.
